Results taken from the supplement of paper PMC11732987, “Enantioselective OTUD7B fragment discovery through chemoproteomics screening and high-throughput optimisation” (Communications Chemistry, 2025).

Legend:
Test in all cases: log2 ratio of Biotin-Ahx-Ub-VS probe labelling (fragment/DMSO); higher = less target engagement (more negative = stronger competition), active = hit call of the paper (q ≤ 0.05, log2 ratio ≤ -1)
Details in all cases: compound concentration: 200 uM; treatment time: 3 h
USP34 = USP34 (UniProt Q70CQ2)
Sequence of USP34 (Q70CQ2 whole entry, the tested form may be a part): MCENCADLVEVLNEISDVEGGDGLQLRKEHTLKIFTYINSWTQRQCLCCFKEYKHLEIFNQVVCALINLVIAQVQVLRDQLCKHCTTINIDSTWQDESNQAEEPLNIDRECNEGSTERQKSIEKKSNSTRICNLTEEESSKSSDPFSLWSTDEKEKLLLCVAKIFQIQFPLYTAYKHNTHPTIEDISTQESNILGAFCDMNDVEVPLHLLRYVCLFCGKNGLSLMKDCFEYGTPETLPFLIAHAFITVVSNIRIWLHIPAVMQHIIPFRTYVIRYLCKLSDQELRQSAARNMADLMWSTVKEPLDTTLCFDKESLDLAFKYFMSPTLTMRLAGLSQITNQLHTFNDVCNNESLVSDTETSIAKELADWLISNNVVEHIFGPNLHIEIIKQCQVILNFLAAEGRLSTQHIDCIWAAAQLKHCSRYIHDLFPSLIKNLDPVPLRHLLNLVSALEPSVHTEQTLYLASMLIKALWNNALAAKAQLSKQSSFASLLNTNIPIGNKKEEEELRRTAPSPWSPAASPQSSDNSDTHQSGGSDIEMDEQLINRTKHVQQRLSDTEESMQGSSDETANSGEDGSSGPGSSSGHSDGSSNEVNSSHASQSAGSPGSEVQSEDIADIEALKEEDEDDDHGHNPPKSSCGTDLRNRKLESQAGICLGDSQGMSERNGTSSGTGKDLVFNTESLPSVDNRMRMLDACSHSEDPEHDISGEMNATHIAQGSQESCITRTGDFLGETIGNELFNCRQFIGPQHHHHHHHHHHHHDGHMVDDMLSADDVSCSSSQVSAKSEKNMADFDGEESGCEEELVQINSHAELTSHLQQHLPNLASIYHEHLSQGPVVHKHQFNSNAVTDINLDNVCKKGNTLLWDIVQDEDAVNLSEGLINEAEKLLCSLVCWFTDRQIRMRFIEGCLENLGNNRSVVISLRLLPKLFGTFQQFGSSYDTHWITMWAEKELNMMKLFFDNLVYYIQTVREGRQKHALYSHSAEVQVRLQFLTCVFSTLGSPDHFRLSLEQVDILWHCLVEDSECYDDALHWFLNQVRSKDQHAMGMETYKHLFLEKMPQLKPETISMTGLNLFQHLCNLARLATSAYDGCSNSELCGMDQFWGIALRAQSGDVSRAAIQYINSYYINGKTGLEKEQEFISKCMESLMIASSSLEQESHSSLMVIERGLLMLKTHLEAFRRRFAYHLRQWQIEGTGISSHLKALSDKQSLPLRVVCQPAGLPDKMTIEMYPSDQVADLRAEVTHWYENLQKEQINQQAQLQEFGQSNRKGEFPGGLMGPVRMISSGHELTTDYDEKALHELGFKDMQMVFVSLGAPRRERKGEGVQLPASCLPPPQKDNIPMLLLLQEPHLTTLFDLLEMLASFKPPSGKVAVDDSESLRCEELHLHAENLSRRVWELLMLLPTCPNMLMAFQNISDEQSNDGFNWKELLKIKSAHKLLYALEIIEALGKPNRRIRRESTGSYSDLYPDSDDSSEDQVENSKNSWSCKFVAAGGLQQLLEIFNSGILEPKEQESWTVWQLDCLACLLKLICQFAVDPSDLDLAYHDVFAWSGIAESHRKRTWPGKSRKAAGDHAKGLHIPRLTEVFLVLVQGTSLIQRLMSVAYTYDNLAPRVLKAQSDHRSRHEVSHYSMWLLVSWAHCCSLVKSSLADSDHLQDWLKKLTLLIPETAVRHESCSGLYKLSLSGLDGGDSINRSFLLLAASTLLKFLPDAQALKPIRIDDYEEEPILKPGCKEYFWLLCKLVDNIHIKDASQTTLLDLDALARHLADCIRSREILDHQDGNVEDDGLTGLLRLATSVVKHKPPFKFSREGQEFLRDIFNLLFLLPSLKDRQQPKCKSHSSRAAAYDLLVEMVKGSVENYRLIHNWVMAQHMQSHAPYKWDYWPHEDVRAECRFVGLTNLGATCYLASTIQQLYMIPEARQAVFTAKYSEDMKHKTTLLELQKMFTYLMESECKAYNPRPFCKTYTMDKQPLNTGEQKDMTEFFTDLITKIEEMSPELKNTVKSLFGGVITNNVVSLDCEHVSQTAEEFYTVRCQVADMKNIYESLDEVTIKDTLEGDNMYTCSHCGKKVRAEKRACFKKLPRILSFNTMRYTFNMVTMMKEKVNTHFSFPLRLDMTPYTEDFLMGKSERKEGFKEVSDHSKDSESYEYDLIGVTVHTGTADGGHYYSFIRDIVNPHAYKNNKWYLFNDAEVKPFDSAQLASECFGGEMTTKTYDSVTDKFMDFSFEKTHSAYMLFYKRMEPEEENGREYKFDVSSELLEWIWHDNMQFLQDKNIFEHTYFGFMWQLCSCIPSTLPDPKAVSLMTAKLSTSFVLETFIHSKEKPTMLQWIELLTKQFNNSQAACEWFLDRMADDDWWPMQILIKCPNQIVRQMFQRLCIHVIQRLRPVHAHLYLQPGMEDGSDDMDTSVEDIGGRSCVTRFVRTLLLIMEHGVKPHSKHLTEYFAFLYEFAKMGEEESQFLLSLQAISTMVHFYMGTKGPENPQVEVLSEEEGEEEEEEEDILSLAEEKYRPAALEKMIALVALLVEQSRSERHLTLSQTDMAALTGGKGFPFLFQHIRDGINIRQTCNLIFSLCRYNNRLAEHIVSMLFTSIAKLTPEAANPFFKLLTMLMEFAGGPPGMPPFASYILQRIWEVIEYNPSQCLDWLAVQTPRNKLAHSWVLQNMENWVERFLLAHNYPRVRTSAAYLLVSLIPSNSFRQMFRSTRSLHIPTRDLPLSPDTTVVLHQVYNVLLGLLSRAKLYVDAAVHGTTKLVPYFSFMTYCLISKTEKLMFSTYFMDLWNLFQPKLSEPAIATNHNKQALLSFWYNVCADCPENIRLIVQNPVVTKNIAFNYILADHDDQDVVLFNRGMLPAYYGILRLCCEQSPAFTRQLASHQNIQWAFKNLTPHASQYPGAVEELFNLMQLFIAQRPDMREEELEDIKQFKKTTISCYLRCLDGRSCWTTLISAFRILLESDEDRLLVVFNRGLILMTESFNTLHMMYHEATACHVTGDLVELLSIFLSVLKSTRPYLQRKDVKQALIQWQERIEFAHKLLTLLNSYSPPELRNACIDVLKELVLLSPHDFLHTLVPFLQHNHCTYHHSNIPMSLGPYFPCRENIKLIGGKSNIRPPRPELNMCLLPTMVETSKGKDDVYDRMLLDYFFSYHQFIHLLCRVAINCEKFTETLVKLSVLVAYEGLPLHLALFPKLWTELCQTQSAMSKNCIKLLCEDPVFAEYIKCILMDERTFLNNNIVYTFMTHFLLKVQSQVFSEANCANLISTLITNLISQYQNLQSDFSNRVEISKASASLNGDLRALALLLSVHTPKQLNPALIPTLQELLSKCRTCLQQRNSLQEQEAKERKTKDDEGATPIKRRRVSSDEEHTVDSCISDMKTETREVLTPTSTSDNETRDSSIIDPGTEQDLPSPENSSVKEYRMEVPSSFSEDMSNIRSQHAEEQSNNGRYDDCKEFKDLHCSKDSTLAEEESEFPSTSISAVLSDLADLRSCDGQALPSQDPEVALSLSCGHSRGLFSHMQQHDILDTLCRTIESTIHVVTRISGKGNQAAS
Procedure, shortened: (§1)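 HEK293T lysate, 495 µg per sample in Tris/CHAPS/IGEPAL buffer with protease inhibitors, was treated in triplicate with fragment at 200 µM or vehicle for 3 h and then with Biotin-Ahx-Ub-VS at 0.5 µM final for 1 h. Labelled DUBs were NeutrAvidin-enriched, digested with LysC and trypsin, and run by diaPASEF LC-MS/MS. Spectronaut label-free quantities were global-median-normalised, and values are average log2 fragment/vehicle ratios by unpaired t-test on proteins with ≥2 unique peptides.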

USP36 = biological target: T1, USP36 (UniProt Q9P275)
T1 sequence (whole entry): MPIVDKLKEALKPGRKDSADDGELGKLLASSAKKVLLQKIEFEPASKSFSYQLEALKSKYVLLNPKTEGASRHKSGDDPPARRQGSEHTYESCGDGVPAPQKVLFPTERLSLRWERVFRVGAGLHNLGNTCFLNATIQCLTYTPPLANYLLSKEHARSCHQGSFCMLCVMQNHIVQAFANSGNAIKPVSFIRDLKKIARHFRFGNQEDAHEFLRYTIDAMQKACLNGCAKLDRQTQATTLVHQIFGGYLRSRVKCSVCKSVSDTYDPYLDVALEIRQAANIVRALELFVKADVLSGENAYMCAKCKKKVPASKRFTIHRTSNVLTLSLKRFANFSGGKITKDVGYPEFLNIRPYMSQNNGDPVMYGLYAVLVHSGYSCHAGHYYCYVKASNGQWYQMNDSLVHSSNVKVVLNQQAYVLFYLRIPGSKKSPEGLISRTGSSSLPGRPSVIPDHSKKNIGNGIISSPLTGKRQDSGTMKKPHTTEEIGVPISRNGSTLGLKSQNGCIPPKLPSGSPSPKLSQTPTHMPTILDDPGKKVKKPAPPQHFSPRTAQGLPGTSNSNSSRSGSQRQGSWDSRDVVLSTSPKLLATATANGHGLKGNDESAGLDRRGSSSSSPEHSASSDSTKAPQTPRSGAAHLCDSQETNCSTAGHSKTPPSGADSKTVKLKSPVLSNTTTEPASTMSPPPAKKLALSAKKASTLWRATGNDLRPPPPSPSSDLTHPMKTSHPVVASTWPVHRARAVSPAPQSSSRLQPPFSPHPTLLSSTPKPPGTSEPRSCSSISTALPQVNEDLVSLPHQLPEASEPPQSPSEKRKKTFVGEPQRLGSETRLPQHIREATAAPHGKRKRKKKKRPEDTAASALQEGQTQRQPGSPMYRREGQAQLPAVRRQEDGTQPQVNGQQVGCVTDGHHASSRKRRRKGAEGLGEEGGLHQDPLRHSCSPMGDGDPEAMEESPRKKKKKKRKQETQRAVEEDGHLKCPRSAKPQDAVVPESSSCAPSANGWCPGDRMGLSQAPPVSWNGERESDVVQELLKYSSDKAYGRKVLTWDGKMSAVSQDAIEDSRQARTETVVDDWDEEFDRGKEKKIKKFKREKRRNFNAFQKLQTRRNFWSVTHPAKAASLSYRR
Procedure, shortened: as §1

USP38 = biological target: T2, USP38 (UniProt Q8NB14)
T2 sequence (whole entry): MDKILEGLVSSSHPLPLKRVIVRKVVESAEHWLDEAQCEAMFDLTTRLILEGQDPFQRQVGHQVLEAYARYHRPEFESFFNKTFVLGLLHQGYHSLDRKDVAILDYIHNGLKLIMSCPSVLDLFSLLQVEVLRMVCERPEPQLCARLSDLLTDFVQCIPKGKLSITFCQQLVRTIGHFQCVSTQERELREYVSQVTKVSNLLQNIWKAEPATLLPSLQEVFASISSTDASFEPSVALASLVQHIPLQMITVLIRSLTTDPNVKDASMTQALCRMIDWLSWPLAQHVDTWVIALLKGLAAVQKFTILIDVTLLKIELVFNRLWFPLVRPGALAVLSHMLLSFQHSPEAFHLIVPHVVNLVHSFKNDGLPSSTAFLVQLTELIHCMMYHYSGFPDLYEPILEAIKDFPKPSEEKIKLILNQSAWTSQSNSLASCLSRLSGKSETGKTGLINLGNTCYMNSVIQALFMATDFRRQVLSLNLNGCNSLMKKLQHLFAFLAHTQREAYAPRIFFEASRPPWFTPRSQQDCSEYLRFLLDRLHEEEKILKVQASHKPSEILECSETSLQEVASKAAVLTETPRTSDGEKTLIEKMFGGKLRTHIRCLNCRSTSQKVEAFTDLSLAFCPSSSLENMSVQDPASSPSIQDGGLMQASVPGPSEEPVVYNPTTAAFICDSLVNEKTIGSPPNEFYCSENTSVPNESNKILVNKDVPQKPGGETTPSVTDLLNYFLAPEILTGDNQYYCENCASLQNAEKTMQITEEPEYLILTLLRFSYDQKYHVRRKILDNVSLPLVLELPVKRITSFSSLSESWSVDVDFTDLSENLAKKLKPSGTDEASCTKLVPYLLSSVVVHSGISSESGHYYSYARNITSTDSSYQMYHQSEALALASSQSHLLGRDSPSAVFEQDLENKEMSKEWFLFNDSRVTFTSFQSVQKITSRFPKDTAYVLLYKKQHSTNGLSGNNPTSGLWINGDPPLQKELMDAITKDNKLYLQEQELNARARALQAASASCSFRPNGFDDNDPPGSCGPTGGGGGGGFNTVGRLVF
Procedure, shortened: as §1

USP39 = biological target: T3, USP39 (UniProt Q53GS9)
T3 sequence (whole entry): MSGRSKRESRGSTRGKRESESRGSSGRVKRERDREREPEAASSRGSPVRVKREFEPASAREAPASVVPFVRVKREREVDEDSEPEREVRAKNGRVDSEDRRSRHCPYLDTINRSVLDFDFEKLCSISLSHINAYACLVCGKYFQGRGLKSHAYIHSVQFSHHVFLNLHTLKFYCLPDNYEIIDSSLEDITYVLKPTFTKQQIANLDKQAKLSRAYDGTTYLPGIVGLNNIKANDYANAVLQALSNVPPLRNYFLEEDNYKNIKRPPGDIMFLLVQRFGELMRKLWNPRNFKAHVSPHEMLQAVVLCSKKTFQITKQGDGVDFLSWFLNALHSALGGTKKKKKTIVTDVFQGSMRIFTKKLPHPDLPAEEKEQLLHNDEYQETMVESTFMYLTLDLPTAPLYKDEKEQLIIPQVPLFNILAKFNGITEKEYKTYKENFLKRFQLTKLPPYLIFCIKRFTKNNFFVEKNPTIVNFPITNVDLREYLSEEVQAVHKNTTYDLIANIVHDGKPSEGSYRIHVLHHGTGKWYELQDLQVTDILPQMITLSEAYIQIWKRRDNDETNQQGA
Procedure, shortened: as §1

USP4 = biological target: T4, USP4 (UniProt Q13107)
T4 sequence (whole entry): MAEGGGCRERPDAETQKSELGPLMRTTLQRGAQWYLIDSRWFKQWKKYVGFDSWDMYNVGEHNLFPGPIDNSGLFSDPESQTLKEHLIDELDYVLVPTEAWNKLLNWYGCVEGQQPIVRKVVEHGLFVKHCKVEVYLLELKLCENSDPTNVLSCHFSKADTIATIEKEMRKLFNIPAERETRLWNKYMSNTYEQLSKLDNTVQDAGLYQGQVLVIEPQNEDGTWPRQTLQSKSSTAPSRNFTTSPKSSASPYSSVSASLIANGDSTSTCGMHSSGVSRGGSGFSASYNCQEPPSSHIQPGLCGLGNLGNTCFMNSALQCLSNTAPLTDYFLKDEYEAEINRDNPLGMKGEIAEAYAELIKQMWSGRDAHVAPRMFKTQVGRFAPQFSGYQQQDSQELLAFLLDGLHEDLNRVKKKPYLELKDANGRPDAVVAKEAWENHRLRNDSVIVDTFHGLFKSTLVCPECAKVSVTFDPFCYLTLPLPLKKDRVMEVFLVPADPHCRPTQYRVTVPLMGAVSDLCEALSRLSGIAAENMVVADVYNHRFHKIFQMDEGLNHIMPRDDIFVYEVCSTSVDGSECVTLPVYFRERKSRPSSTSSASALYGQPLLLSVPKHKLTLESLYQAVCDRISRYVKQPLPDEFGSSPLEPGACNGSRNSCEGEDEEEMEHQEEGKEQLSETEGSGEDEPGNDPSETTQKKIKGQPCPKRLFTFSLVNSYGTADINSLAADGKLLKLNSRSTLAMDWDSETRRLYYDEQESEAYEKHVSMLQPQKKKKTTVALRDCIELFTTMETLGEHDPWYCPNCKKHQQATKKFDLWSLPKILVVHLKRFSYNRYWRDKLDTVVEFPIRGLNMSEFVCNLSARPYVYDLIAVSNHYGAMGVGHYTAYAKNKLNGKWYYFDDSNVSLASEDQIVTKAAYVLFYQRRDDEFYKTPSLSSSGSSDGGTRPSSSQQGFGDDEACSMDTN
Procedure, shortened: as §1

Measured: log2 ratio of Biotin-Ahx-Ub-VS probe labelling

Cn1cc(CN(Cc2ccc(Cl)cc2)C(=O)CCl)cn1
inactive: USP34 -0.228 | USP36 0.253 | USP38 -0.245 | USP39 -0.193 | USP4 -0.316
